# About 79,000 compounds went through this panel and 15% of them were active in at least one assay; those are over-represented in the sample as a whole. A number with no mark means an inactive call. Activity calls are given as the source filed them. Rule as the data show it: active = growth inhibition above about 70%; inactive = the rest.
# Assay: NCI Yeast Anticancer Drug Screen. Data for the cln2 rad14 strain (AID 165);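 also: 0% = growth equal to vehicle treated cultures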
# Conditions: S. cerevisiae cln2 rad14 strain, at 50.0 µM (retest, dose inferred, filed as 5.0), stronger effect = higher value
# Procedure, shortened: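 Compounds are applied to the cln2 rad14 yeast strain, and growth is then compared with that of vehicle-treated cultures to give inhibition.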
row,Compound,growth inhibition
1,CC(CN(C)C)C(=O)/C=C/c1c(Cl)cccc1Cl (stereo not given),44%
2,COc1ccc(C(=O)c2cc(Br)ccc2O)cc1,-9%
3,COc1cccc(OC)c1C(=O)/C=C/c1ccccc1,47%
4,S=C(Nc1ccc(Cl)c(Cl)c1)SC1CCCCC1,95% (active)
5,Cc1sc(N=Nc2c(O)[nH]c3ccccc23)nc1-c1ccccc1,19%
6,O=C(NC(c1ccccc1)N1CCOCC1)c1ccccc1 (stereo not given),3%
7,Cc1nc2ccc3c(ccc4nc(C)c(N=Nc5ccc(C(=N)N)cc5)c(O)c43)c2c(O)c1N=Nc1ccc(C(=N)N)cc1,81% (active)
8,CN(C)CCNC(=O)C(c1ccccc1)c1ccccc1,-3%
9,CCOc1ccc(C(=O)CCN2CCOCC2)cc1,59%
10,O=S(Nc1ccccc1Br)c1ccccc1 (stereo not given),12%
11,CSC(=S)N/N=C(\C)c1ccc[nH]1,92% (active)
12,Cc1ccc(Cl)cc1NN,94% (active)
13,C[C@]12CC[C@H](O)C[C@@H]1CC[C@@H]1[C@@H]2CC[C@]2(C)[C@@H](c3cc(C(F)(F)F)n[nH]3)CC[C@@H]12,92% (active)
14,CCCOC(=O)C(S)C(S)C(=O)OCCC (stereo not given),90% (active)
15,CCC(C)(C)c1cc(Br)c(NS(=O)(=O)c2ccc(NC(C)=O)cc2)c(Br)c1,78% (active)
16,Cn1c2c(c3nc(N)nc(N)c3c1=O)CCc1ccccc1-2,37%
17,Cc1ccc(C(O)CCN2CCOCC2)c(C)c1 (stereo not given),71% (active)
18,COC(=O)CCCC(=O)NC1=C(Nc2ccccc2)C(=O)c2ccccc2C1=O,24%
19,Oc1cc(Br)cc2cccnc12,99% (active)
20,COC(=O)Cc1cn[nH]c1C(=O)OC,-52%

row,Compound,growth inhibition
1,O=C1CCCCCCC2=C1C(Sc1ccccc1)CC2 (stereo not given),28%
2,CC/C(=C1\C=CC(=O)S1)C(CC)c1ccc(OC(C)=O)cc1 (stereo not given),99% (active)
3,COc1ccc(C2=C(Cl)C(=O)N(c3ccc(C)cc3)C(=O)C2(Cl)Cl)cc1,19%
4,CN(C)C1C[C@@H](O[Si](C)(C)C(C)(C)C)C=C1S(=O)(=O)c1ccccc1 (stereo not given in full),99% (active)
5,NC(=O)C(=O)N/N=C/c1ccc([N+](=O)[O-])o1,18%
6,O=C(O)C1CCC(CC2CC3CCC2C3)CC1 (stereo not given),65%
7,CCCCCCCCCCCCOCC[N+](CCO)(CCO)Cc1ccccc1,99% (active)
8,Cc1cc(C)cc([C@H](C)N=Cc2cc(Br)ccc2O)c1,96% (active)
9,C=CC1(c2ccc(OC)cc2)OCCCO1,99% (active)
10,CC(C)CCOC(=O)c1ccc(O)cc1.[Zn+2],17%
11,C/C=C/C=C\C1OC(O)([C@H](CC)C(=O)NC/C=C/C=C(\C)[C@H](OC)C(C)C2OC(\C=C/C=C/C=C(\C)C(=O)c3c(O)ccn(C)c3=O)[C@H](O)[C@@H]2O)C(O)C(O)C1(C)C (stereo not given in full),35%
12,O=c1cccccc1[O-].O=c1cccccc1[O-].O=c1cccccc1[O-].[Dy+3],10%
13,CCCC(=O)Oc1ccc(-c2ccc(Br)cc2)cc1,93% (active)
14,Oc1c(Cl)c(Cl)c(O)c2c1CCCC2,99% (active)
15,Clc1nc(Cl)nc(N2CCCc3ccccc32)n1,56%
16,CC[C@H]1CN2CCc3cc(OC)c(OC)cc3[C@@H]2C[C@@H]1C[C@H]1NCCc2cc(OC)c(OC)cc21,17%
17,S=C(NCCc1ccccc1)N/N=C/c1ccc(Cl)cc1,45%
18,O=C(O)Cc1ccc2c(c1O)C(=O)c1ccccc1C2=O,7%
19,CC1CCN(C(=S)NNC(C)c2cc3ccccc3cn2)CC1 (stereo not given),97% (active)
20,Cc1c[nH]c(C(=O)O)c1-c1ccc2c(-c3ccccc3)nc3ccccc3n12,99% (active)

# Same assay, conditions: S. cerevisiae cln2 rad14 strain, at 50.0 µM, stronger effect = higher value
row,Compound,growth inhibition
1,CC(CN(C)C)C(=O)/C=C/c1c(Cl)cccc1Cl (stereo not given),29.4%
2,COc1ccc(C(=O)c2cc(Br)ccc2O)cc1,46%
3,COc1cccc(OC)c1C(=O)/C=C/c1ccccc1,55.4%
4,S=C(Nc1ccc(Cl)c(Cl)c1)SC1CCCCC1,87.5% (active)
5,Cc1sc(N=Nc2c(O)[nH]c3ccccc23)nc1-c1ccccc1,13.7%
6,O=C(NC(c1ccccc1)N1CCOCC1)c1ccccc1 (stereo not given),76.9% (active)
7,Cc1nc2ccc3c(ccc4nc(C)c(N=Nc5ccc(C(=N)N)cc5)c(O)c43)c2c(O)c1N=Nc1ccc(C(=N)N)cc1,87% (active)
8,CN(C)CCNC(=O)C(c1ccccc1)c1ccccc1,96.2% (active)
9,CCOc1ccc(C(=O)CCN2CCOCC2)cc1,52.9%
10,O=S(Nc1ccccc1Br)c1ccccc1 (stereo not given),-3.25%
11,CSC(=S)N/N=C(\C)c1ccc[nH]1,72.6% (active)
12,Cc1ccc(Cl)cc1NN,97.6% (active)
13,C[C@]12CC[C@H](O)C[C@@H]1CC[C@@H]1[C@@H]2CC[C@]2(C)[C@@H](c3cc(C(F)(F)F)n[nH]3)CC[C@@H]12,68.9%
14,CCCOC(=O)C(S)C(S)C(=O)OCCC (stereo not given),40%
15,CCC(C)(C)c1cc(Br)c(NS(=O)(=O)c2ccc(NC(C)=O)cc2)c(Br)c1,6.85%
16,Cn1c2c(c3nc(N)nc(N)c3c1=O)CCc1ccccc1-2,42.8%
17,Cc1ccc(C(O)CCN2CCOCC2)c(C)c1 (stereo not given),57.2%
18,COC(=O)CCCC(=O)NC1=C(Nc2ccccc2)C(=O)c2ccccc2C1=O,38.6%
19,Oc1cc(Br)cc2cccnc12,89.5% (active)
20,COC(=O)Cc1cn[nH]c1C(=O)OC,29.6%

row,Compound,growth inhibition
1,O=C1CCCCCCC2=C1C(Sc1ccccc1)CC2 (stereo not given),45.6%
2,CC/C(=C1\C=CC(=O)S1)C(CC)c1ccc(OC(C)=O)cc1 (stereo not given),70.2% (active)
3,COc1ccc(C2=C(Cl)C(=O)N(c3ccc(C)cc3)C(=O)C2(Cl)Cl)cc1,54.3%
4,CN(C)C1C[C@@H](O[Si](C)(C)C(C)(C)C)C=C1S(=O)(=O)c1ccccc1 (stereo not given in full),33.5%
5,NC(=O)C(=O)N/N=C/c1ccc([N+](=O)[O-])o1,2.8%
6,O=C(O)C1CCC(CC2CC3CCC2C3)CC1 (stereo not given),44.2%
7,CCCCCCCCCCCCOCC[N+](CCO)(CCO)Cc1ccccc1,98.4% (active)
8,Cc1cc(C)cc([C@H](C)N=Cc2cc(Br)ccc2O)c1,86.3% (active)
9,C=CC1(c2ccc(OC)cc2)OCCCO1,88.7% (active)
10,CC(C)CCOC(=O)c1ccc(O)cc1.[Zn+2],37%
11,C/C=C/C=C\C1OC(O)([C@H](CC)C(=O)NC/C=C/C=C(\C)[C@H](OC)C(C)C2OC(\C=C/C=C/C=C(\C)C(=O)c3c(O)ccn(C)c3=O)[C@H](O)[C@@H]2O)C(O)C(O)C1(C)C (stereo not given in full),26.9%
12,O=c1cccccc1[O-].O=c1cccccc1[O-].O=c1cccccc1[O-].[Dy+3],80.2% (active)
13,CCCC(=O)Oc1ccc(-c2ccc(Br)cc2)cc1,90.2% (active)
14,Oc1c(Cl)c(Cl)c(O)c2c1CCCC2,98.9% (active)
15,Clc1nc(Cl)nc(N2CCCc3ccccc32)n1,74.7% (active)
16,CC[C@H]1CN2CCc3cc(OC)c(OC)cc3[C@@H]2C[C@@H]1C[C@H]1NCCc2cc(OC)c(OC)cc21,7.5%
17,S=C(NCCc1ccccc1)N/N=C/c1ccc(Cl)cc1,83% (active)
18,O=C(O)Cc1ccc2c(c1O)C(=O)c1ccccc1C2=O,57.5%
19,CC1CCN(C(=S)NNC(C)c2cc3ccccc3cn2)CC1 (stereo not given),84.9% (active)
20,Cc1c[nH]c(C(=O)O)c1-c1ccc2c(-c3ccccc3)nc3ccccc3n12,89% (active)

# Source: PubChem BioAssay (NCI)
